In PMC7862700, “An all-to-all approach to the identification of sequence-specific readers for epigenetic DNA modifications on cytosine” one finds binding signal data, which are given here for eight sequences.

Experiment in all cases: DAPPL (digital affinity profiling via proximity ligation, sequencing); 10 mM Tris-HCl pH 7.5, 50 mM NaCl, 1 mM DTT, 4% glycerol, room temperature, 30 min; GST-TFs on glutathione beads, 16-mer random dsDNA library, 0.1% formaldehyde crosslink after washing; high values mean tight binding
Holding throughout (settings): protein: recombinant; tags: N-terminal GST; dsDNA, one strand shown

The target of assay [1] is T1, FLI1 (Homo sapiens, UniProt Q01543 1-452).
T1 sequence: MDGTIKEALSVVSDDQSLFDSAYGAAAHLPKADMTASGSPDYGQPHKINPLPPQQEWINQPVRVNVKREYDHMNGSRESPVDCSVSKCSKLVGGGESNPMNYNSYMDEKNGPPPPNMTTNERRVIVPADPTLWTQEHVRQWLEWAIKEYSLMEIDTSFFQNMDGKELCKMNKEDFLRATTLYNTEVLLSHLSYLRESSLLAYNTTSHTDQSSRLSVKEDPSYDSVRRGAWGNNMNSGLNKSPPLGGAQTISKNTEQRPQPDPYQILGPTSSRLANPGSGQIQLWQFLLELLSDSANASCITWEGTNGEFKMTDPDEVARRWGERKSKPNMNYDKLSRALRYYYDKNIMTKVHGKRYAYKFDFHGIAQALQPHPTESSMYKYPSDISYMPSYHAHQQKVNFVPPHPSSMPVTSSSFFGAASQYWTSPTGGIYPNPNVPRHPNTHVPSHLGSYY
The procedure, abridged:
(§1)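 A tag-only sample was pooled with DNA-barcoded human transcription factors that had been expressed in yeast as GST fusions and captured on glutathione beads. The pools were incubated for 30 min at room temperature with 200 nmole of a random double-stranded 16-mer DNA library in Tris/NaCl/DTT/glycerol buffer, then washed, crosslinked with 0.1% formaldehyde, proximity-ligated (BsaI/T4 ligase, 1 h, 37 °C), PCR-amplified and sequenced on an Illumina NextSeq500. Binding signal is each hexamer's read frequency for a factor divided by its frequency for the tag-only sample.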

Assay [2] concerns the target T2, ELK1 (Homo sapiens, UniProt P19419 1-428).
T2 sequence: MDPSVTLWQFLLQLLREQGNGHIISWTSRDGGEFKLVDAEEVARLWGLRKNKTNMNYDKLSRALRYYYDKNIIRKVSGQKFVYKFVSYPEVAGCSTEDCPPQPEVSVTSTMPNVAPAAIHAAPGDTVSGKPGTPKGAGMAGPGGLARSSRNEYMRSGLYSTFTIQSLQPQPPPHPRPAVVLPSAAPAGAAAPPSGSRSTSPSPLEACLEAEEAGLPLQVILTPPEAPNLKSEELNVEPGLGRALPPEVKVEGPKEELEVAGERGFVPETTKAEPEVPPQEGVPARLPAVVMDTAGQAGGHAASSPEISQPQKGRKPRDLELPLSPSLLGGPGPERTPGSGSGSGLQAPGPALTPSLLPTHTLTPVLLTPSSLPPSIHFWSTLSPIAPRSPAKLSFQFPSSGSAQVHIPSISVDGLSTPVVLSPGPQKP
The procedure, abridged: as §1

The target in assay [3] is T3, GABPA (Homo sapiens, UniProt Q06546 1-454).
T3 sequence: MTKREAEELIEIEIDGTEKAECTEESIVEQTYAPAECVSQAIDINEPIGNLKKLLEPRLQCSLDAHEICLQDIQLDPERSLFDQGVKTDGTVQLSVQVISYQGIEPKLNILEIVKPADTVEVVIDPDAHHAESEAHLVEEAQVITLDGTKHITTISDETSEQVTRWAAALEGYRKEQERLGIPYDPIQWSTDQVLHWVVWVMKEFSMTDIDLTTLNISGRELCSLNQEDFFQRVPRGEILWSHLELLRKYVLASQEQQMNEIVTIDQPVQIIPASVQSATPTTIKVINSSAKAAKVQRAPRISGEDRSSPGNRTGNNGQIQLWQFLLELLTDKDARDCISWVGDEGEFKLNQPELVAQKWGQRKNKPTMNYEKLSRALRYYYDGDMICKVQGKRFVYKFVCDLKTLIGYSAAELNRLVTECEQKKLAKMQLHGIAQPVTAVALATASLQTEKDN
In a few lines:
as §1

In assay [4] the target is T4, ERG (Homo sapiens, UniProt P11308 1-479).
T4 sequence: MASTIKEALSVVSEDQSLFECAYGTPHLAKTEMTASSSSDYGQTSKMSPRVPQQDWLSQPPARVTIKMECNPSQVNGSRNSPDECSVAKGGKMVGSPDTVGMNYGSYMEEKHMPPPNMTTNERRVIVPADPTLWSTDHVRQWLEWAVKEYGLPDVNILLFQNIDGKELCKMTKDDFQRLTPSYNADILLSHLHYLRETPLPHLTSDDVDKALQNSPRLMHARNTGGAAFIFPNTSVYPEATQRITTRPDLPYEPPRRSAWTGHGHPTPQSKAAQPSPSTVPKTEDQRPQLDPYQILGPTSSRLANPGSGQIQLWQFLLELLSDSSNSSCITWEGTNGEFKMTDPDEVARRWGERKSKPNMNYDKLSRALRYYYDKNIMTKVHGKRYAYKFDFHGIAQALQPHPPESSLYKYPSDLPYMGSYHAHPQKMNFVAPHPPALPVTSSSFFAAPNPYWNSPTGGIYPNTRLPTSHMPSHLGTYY
In a few lines:
as §1

The target of assay [5] is ELF1 (Homo sapiens, UniProt P32519 1-619). The procedure, abridged: as §1
Assay [6] has as its target T5, EHF (Homo sapiens, UniProt Q9NZC4 1-300).
T5 sequence: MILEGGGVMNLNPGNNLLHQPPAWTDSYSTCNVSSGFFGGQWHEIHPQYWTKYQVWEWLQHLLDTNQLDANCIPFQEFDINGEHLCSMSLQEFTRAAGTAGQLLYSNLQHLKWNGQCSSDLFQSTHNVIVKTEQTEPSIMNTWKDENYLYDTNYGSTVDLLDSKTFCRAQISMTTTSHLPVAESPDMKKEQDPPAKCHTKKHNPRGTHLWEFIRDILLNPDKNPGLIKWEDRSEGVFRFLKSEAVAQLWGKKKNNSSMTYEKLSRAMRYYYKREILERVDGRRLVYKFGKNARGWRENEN
In a few lines: as §1

For assay [7], the target named is SPI1 (Homo sapiens, UniProt P17947 1-270). In a few lines:
as §1

The target of assay [8] is SPIB (Homo sapiens, UniProt Q01892 1-262). In a few lines:
as §1

Assay [9] has as its target T6, ELK3 (Homo sapiens, UniProt P41970 1-407).
T6 sequence: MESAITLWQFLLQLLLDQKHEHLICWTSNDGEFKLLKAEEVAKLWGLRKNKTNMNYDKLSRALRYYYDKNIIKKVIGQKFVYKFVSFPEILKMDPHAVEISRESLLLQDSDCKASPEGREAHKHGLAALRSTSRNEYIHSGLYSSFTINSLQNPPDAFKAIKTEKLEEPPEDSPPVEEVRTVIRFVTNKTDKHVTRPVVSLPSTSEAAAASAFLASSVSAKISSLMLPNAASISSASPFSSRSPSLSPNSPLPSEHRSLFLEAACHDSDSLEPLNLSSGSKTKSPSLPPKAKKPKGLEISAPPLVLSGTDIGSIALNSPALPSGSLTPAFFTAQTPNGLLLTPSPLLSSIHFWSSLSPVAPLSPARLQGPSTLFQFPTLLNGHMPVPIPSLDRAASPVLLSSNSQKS
In a few lines:
as §1

Chain of SPIB (Q01892 whole entry): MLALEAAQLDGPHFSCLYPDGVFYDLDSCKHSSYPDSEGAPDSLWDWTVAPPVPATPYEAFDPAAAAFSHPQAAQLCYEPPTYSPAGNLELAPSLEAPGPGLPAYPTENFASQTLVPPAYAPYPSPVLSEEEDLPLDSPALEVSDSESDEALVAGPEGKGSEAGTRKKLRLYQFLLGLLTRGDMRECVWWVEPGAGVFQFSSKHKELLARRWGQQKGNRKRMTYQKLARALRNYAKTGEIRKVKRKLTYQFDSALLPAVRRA
Chain of ELF1 (P32519 whole entry): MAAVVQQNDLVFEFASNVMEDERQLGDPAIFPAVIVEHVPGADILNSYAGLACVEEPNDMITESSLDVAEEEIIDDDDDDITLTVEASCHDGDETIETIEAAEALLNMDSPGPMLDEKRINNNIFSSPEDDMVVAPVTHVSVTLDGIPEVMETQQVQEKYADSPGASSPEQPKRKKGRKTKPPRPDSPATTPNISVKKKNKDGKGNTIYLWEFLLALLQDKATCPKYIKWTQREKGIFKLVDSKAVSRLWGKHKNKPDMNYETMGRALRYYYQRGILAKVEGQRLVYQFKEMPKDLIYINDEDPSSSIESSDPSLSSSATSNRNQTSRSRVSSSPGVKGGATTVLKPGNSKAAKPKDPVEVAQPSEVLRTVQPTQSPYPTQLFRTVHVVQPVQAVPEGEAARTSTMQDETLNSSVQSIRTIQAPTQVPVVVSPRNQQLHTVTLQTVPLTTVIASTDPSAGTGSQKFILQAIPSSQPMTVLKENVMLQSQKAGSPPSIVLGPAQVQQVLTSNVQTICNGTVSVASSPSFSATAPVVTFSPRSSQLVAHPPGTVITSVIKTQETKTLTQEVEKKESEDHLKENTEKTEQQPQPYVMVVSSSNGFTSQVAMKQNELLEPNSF

For the sequence TTAAGT, the binding signal was 1.06 fold enrichment (6-mer frequency, TF over GST control) in [1]; 1.3 fold enrichment (6-mer frequency, TF over GST control) in assay [2]; 1.16 fold enrichment (6-mer frequency, TF over GST control) in assay [3]; 1.17 fold enrichment (6-mer frequency, TF over GST control) in [4]; 1.19 fold enrichment (6-mer frequency, TF over GST control) in assay [5]; 1.15 fold enrichment (6-mer frequency, TF over GST control) in assay [6]. The binding signal in assay [7] is 1.06 fold enrichment (6-mer frequency, TF over GST control); in [8], 1.2 fold enrichment (6-mer frequency, TF over GST control); in assay [9], 1.23 fold enrichment (6-mer frequency, TF over GST control).
Turning to GTTTTC, the binding signal in [1] was 1.19 fold enrichment (6-mer frequency, TF over GST control); in assay [2], 1.2 fold enrichment (6-mer frequency, TF over GST control); in [3], 1.23 fold enrichment (6-mer frequency, TF over GST control); in [4], 1.24 fold enrichment (6-mer frequency, TF over GST control); in assay [5] it was 1.15 fold enrichment (6-mer frequency, TF over GST control); in assay [6], 1.28 fold enrichment (6-mer frequency, TF over GST control). The binding signal is 1.17 fold enrichment (6-mer frequency, TF over GST control) in assay [7]; 1.2 fold enrichment (6-mer frequency, TF over GST control) in assay [8]; 1.23 fold enrichment (6-mer frequency, TF over GST control) in assay [9].
On to ACCTGG, for which the binding signal is 1.25 fold enrichment (6-mer frequency, TF over GST control) in assay [1]; 1.28 fold enrichment (6-mer frequency, TF over GST control) in assay [2]; 1.25 fold enrichment (6-mer frequency, TF over GST control) in [3]; 1.25 fold enrichment (6-mer frequency, TF over GST control) in assay [4]; 1.25 fold enrichment (6-mer frequency, TF over GST control) in assay [5]; 1.22 fold enrichment (6-mer frequency, TF over GST control) in [6]. The binding signal in assay [7] is 1.2 fold enrichment (6-mer frequency, TF over GST control); in assay [8], 1.31 fold enrichment (6-mer frequency, TF over GST control); in assay [9] it was 1.23 fold enrichment (6-mer frequency, TF over GST control).
For the sequence GTACAT, the binding signal in assay [1] is 1.4 fold enrichment (6-mer frequency, TF over GST control); in assay [2], 1.35 fold enrichment (6-mer frequency, TF over GST control); in assay [3] it was 1.17 fold enrichment (6-mer frequency, TF over GST control); in assay [4], 1.35 fold enrichment (6-mer frequency, TF over GST control); in assay [5] it was 1.36 fold enrichment (6-mer frequency, TF over GST control); in assay [6], 1.26 fold enrichment (6-mer frequency, TF over GST control). In addition, the binding signal is 1.28 fold enrichment (6-mer frequency, TF over GST control) in assay [7]; 1.36 fold enrichment (6-mer frequency, TF over GST control) in assay [8]; 1.44 fold enrichment (6-mer frequency, TF over GST control) in [9].
As for ACTTAC, the binding signal in assay [1] was 1.14 fold enrichment (6-mer frequency, TF over GST control); in assay [2], 1.17 fold enrichment (6-mer frequency, TF over GST control); in [3], 1.2 fold enrichment (6-mer frequency, TF over GST control); in assay [4], 1.1 fold enrichment (6-mer frequency, TF over GST control); in assay [5] it was 1.18 fold enrichment (6-mer frequency, TF over GST control); in [6], 1.28 fold enrichment (6-mer frequency, TF over GST control). For the same sequence, the binding signal in assay [7] is 1.27 fold enrichment (6-mer frequency, TF over GST control); in [8], 1.1 fold enrichment (6-mer frequency, TF over GST control); in assay [9], 1.12 fold enrichment (6-mer frequency, TF over GST control).
As for TGACTC, the binding signal was 1.49 fold enrichment (6-mer frequency, TF over GST control) in [1]; 1.39 fold enrichment (6-mer frequency, TF over GST control) in [2]; 1.4 fold enrichment (6-mer frequency, TF over GST control) in [3]; 1.39 fold enrichment (6-mer frequency, TF over GST control) in assay [4]; 1.36 fold enrichment (6-mer frequency, TF over GST control) in assay [5]; 1.27 fold enrichment (6-mer frequency, TF over GST control) in [6]. Moreover, the binding signal is 1.27 fold enrichment (6-mer frequency, TF over GST control) in [7]; 1.42 fold enrichment (6-mer frequency, TF over GST control) in assay [8]; 1.41 fold enrichment (6-mer frequency, TF over GST control) in assay [9].
As for TATACT, the binding signal is 1.25 fold enrichment (6-mer frequency, TF over GST control) in [1]; 1.41 fold enrichment (6-mer frequency, TF over GST control) in assay [2]; 1.43 fold enrichment (6-mer frequency, TF over GST control) in assay [3]; 1.29 fold enrichment (6-mer frequency, TF over GST control) in assay [4]; 1.39 fold enrichment (6-mer frequency, TF over GST control) in assay [5]; 1.39 fold enrichment (6-mer frequency, TF over GST control) in assay [6]. The binding signal in assay [7] was 1.35 fold enrichment (6-mer frequency, TF over GST control); in assay [8], 1.36 fold enrichment (6-mer frequency, TF over GST control); in assay [9], 1.43 fold enrichment (6-mer frequency, TF over GST control).
As to ATTCCA, the binding signal was 1.17 fold enrichment (6-mer frequency, TF over GST control) in assay [1]; 1.1 fold enrichment (6-mer frequency, TF over GST control) in assay [2]; 1.16 fold enrichment (6-mer frequency, TF over GST control) in assay [3]; 1.14 fold enrichment (6-mer frequency, TF over GST control) in assay [4]; 1.22 fold enrichment (6-mer frequency, TF over GST control) in [5]; 1.13 fold enrichment (6-mer frequency, TF over GST control) in assay [6]. Further, the binding signal in assay [7] was 1.16 fold enrichment (6-mer frequency, TF over GST control); in assay [8], 1.1 fold enrichment (6-mer frequency, TF over GST control); in assay [9], 1.25 fold enrichment (6-mer frequency, TF over GST control).
